Source: PubChem BioAssay (National Center for Advancing Translational Sciences (NCATS))
EPAC1 ag: agonists of human EPAC1; EPAC1 agonist qHTS, biochemical assay; response scale: 100% = response to 6.5 mM cAMP; Potency, µM (doses to about 154 µM), without a hit: top-dose activation, usual class: activators; 0.073% of 360,000 active; AID 720707; note: nearly all actives have a fitted effect of over 60% in size
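EPAC1 100 nM, Rap1B–BODIPY-GDP 250 nM, unlabeled GDP 50 uM; compound titration; 5 min RT; kinetic read ex480/em540 at 5-min intervals ×30 min; data normalized to 6.5 mM cAMP agonist control.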
EPAC1 antag: EPAC1 (human) antagonism | Potency, µM (titrated, usually from 115 µM), for inactives: at the highest dose activity change, negative = inhibition, usual class: inhibitors | O95398 | EPAC1 GEF assay, Rap1b-BODIPY-GDP exchange fluorescence | 0.14% of 360,000 active;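 note: plate controls were vehicle for no effect and positive control for full effect; nearly all actives have a fitted effect of over 50% in size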
EPAC2 antag: antagonists of human EPAC2 | Q8WZA2 | EPAC2 GEF exchange of Rap1B-BODIPY-GDP, fluorescence | Potency, µM (top dose mostly 114 µM), inactives show at the highest dose activity, negative = inhibition, hits mostly inhibitors | 0.18% of 360,000 active | AID 720708; note: % is set by controls: 0 for no effect and ±100 for the full control effect; nearly all actives have a fitted effect of over 45% in size
Target sequence (Q8WZA2 whole entry, looked up): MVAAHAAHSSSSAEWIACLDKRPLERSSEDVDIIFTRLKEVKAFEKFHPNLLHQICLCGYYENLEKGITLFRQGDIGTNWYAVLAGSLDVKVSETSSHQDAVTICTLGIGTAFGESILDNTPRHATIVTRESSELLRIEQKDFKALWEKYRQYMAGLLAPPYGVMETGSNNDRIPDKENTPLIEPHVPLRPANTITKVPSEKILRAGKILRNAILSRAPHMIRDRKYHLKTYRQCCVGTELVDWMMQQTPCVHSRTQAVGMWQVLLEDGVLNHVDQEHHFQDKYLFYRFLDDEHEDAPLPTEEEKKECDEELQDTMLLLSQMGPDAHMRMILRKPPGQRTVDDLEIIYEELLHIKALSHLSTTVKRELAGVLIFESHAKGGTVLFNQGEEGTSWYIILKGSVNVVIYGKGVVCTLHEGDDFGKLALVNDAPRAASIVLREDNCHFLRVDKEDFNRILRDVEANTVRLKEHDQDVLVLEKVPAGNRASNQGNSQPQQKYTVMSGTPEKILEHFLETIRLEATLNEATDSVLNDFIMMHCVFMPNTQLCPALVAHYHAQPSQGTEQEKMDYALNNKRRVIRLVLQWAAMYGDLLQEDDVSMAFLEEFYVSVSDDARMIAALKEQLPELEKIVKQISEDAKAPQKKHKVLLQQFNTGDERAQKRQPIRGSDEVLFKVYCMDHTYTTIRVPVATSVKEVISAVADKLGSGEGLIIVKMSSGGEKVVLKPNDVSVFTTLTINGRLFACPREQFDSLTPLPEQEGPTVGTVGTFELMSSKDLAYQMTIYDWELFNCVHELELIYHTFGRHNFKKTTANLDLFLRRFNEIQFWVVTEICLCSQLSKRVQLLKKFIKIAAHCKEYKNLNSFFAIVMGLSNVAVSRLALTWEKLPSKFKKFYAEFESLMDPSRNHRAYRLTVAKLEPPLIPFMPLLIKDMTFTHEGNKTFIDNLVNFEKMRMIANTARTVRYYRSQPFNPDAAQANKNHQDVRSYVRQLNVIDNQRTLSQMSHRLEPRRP
EPAC2 agonist: agonists of human EPAC2 (RAPGEF4) | 0.079% of 360,000 active | Potency, µM (highest dose often 154 µM), for inactives: top-dose activation, actives largely listed as activators | EPAC2 activation, biochemical qHTS; response scale: 100% = 6.5 mM cAMP response; note: nearly all actives have a fitted effect of over 50% in size
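Readout is BODIPY fluorescence (480 nm excitation, 540 nm emission), which falls as labeled GDP is exchanged off Rap1B. EPAC2 at 100 nM acted on 250 nM RAP1B-BODIPY-GDP with 50 uM GDP present.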
The depositor's hits bear a star. Rows were chosen to be rich in hits. Some 0.38% of all compounds tested hit in one or more screens of this group. Calls come from the whole dose curve; as a rule, active = well fitted curve in the direction sought with a large enough effect; inconclusive = small, poorly fitted or top-dose-only effect, or another doubt; inactive = no such curve, though single readings can be large; an effect the other way counts as inactive or inconclusive. Potency is the fitted concentration of half-maximal effect.

What do the screens show for `N#Cc1c(-c2ccccc2)nc(SCC(=O)N(c2ccccc2)c2ccccc2)[nH]c1=O`?
EPAC1 ag: -10.4%; EPAC1 antag: -6.3%; EPAC2 antag: 2.3%; EPAC2 agonist: -2.8%

Results for Nc1ccc2cc3[nH]c4cc(N)ccc4c3nc2c1 ?
EPAC1 ag: 89.1µM*; EPAC1 antag: inactive; EPAC2 antag: 230.9%; EPAC2 agonist: 56.2µM*

How did O=C(O)C(c1ccccc1)N1C(=O)/C(=C\c2ccc(O)c(O)c2)SC1=S (stereo not drawn) do in these assays?
EPAC1 ag: -3.0%; EPAC1 antag: 31.6µM*; EPAC2 antag: 22.4µM*; EPAC2 agonist: -2.1%

What do the screens show for `C=CC(C)N1C(=O)S/C(=C\c2ccc(N3CCOCC3)cc2C)C1=O` (stereo not drawn)?
EPAC1 ag: -38.4%; EPAC1 antag: 35.5µM*; EPAC2 antag: -1.1%; EPAC2 agonist: 1.3%

How did Cc1[nH]c2ccc(C(=O)OC(C)C(=O)N(C)c3ccccc3)cc2c1C (stereo not drawn) do in these assays?
EPAC1 ag: 28.2µM*; EPAC1 antag: -11.3%; EPAC2 antag: -6.9%; EPAC2 agonist: -4.8%

How did CCOC(=O)C1=CN(Cc2cccc(F)c2)S(=O)(=O)N(CC)C1c1ccc(C(F)(F)F)cc1 (stereo not drawn) do in these assays?
EPAC1 ag: -19.4%; EPAC1 antag: -17.1%; EPAC2 antag: -4.0%; EPAC2 agonist: 0.8%

How did CN(C)S(=O)(=O)N1C(=O)c2ccccc2C1=O do in these assays?
EPAC1 ag: -9.7%; EPAC1 antag: 2.1%; EPAC2 antag: -2.7%; EPAC2 agonist: 8.5%

Results for C[C@@]12C(=O)Nc3cc(F)ccc3C(=O)N1[C@H]1c3cc(Br)ccc3OC[C@@H]1[C@@H]2c1ccccc1 ?
EPAC1 ag: -8.5%; EPAC1 antag: 5.7%; EPAC2 antag: 149.9%; EPAC2 agonist: 79.4µM*

How did CCCCn1c(N)c(N(CC(C)C)C(=O)C2CCN(S(=O)(=O)c3ccc(C)c(C)c3)CC2)c(=O)[nH]c1=O do in these assays?
EPAC1 ag: -10.9%; EPAC1 antag: 50.1µM*; EPAC2 antag: 28.8%; EPAC2 agonist: -6.6%

Results for Cc1nn(CCC(=O)O)c2nc(-c3cccnc3)cc(C(F)(F)F)c12 ?
EPAC1 ag: -11.6%; EPAC1 antag: 2.8%; EPAC2 antag: 7.9%; EPAC2 agonist: 5.0%

What do the screens show for `O=C1c2cc(Br)ccc2N(Cc2ccc(Br)cc2)S(=O)(=O)C1c1cc(Cl)c(Cl)cc1[N+](=O)[O-]` (stereo not drawn)?
EPAC1 ag: -10.3%; EPAC1 antag: 56.2µM*; EPAC2 antag: 20µM*; EPAC2 agonist: -10.6%

Results for COc1ccccc1NS(=O)(=O)c1ccc(C)c(C(=O)NCC2(N(C)C)CCCCC2)c1 ?
EPAC1 ag: 3.6%; EPAC1 antag: -1.7%; EPAC2 antag: 1.8%; EPAC2 agonist: 7.2%

Results for CC(=O)OCCCNc1cc(SCc2ccco2)c2nonc2c1[N+](=O)[O-] ?
EPAC1 ag: 9.5%; EPAC1 antag: inconclusive; EPAC2 antag: -9.5%; EPAC2 agonist: -5.1%

Results for CC1=C(C(=O)N(C(C)C)C(C)C)CC(CC(=O)NCCc2ccccn2)C(=O)N1Cc1ccc(F)cc1 (stereo not drawn) ?
EPAC1 ag: 0.6%; EPAC1 antag: -11.9%; EPAC2 antag: -1.5%; EPAC2 agonist: 2.3%

Results for CC1=NN(c2ccccc2)C(=O)C1=Cc1ccccc1 ?
EPAC1 ag: 20.7%; EPAC1 antag: 50.1µM*; EPAC2 antag: 19.4%; EPAC2 agonist: 16.0%

Results for CCN(CC)c1ccc2cc(-c3nc4ccccc4n3C)c(=O)oc2c1 ?
EPAC1 ag: 26.8%; EPAC1 antag: -15.1%; EPAC2 antag: 17.1%; EPAC2 agonist: 10.5%

How did COc1ccccc1Cc1c(-c2cccc(Cl)c2)nc2ccc(C)cn12 do in these assays?
EPAC1 ag: 14.3%; EPAC1 antag: -18.5%; EPAC2 antag: -10.3%; EPAC2 agonist: 12.1%

Results for CCN(CC)c1ccc2cc(-c3nnc(-c4ccccc4)o3)c(=O)oc2c1 ?
EPAC1 ag: inconclusive; EPAC1 antag: 99.2%; EPAC2 antag: 238.5%; EPAC2 agonist: 35.5µM*

What do the screens show for `CCCCCCc1cc2cc(S(=O)(=O)c3ccc(Cl)cc3)c(=O)oc2cc1O`?
EPAC1 ag: 0.2%; EPAC1 antag: 4.1%; EPAC2 antag: -13.7%; EPAC2 agonist: -0.9%

How did C(=C\c1ccccc1)/CN1CCN(C(c2cccc3ccccc23)c2nnnn2-c2ccc3c(c2)OCCO3)CC1 (stereo not drawn) do in these assays?
EPAC1 ag: 7.2%; EPAC1 antag: -1.3%; EPAC2 antag: 9.7%; EPAC2 agonist: 10.7%

Results for CCN=c1scc(C)n1/N=C/c1ccc(O)c(O)c1O ?
EPAC1 ag: -13.7%; EPAC1 antag: 44.7µM*; EPAC2 antag: -1.8%; EPAC2 agonist: -5.5%
